# Laboratory results: the supplement of paper PMC6555819
# Key:
# Experiment in all cases: PBM binding z-score (relative to random genomic background probes); higher = stronger binding; sequences stand for … in GC…GCGATTGACAGCGTAGAATGAAGG
# [1] = system: RARb homodimer (NR concentration 270 nM)
# Outline: (§1)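 Binding z-scores were set against random background probes. The data came from custom Agilent 4×180K protein-binding microarrays carrying double-stranded probes with 34-nt variable regions, incubated 1 h with ligand-free nuclear receptor dimers. Partner-specific antibodies detected binding, and scanned fluorescence was regression-normalized.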
# [2] = system: RARg:RXRa (NR concentration 270 nM, RXRa partner concentration 90 nM)
# Outline: as §1
# [3] = system: RARg homodimer (NR concentration 270 nM)
# Outline: as §1
# [4] = system: RXRa DBDmut IVT, anti-RXR (DBD mutation: RXRa K156A/R161A, NR concentration 90 nM)
# Outline: as §1
# [5] = system: RXRa homodimer (NR concentration 180 nM)
# Outline: as §1
# [6] = system: THRa:RXRa (NR concentration 90 nM, RXRa partner concentration 90 nM)
# Outline: as §1
# [7] = system: THRa homodimer (NR concentration 90 nM)
# Outline: as §1
# [8] = system: VDR homodimer (NR concentration 270 nM)
# Outline: as §1
Sequence,PBM binding z-score [1],PBM binding z-score [2],PBM binding z-score [3],PBM binding z-score [4],PBM binding z-score [5],PBM binding z-score [6],PBM binding z-score [7],PBM binding z-score [8]
CGTCCAAGGTCAAGGACAGTGAAAGAGACTCGAA,3.94,6.19,6.78,3.26,5.3,3.74,2.83,2.03
ATCTCTAGTTAAAGATAGTTCAGTGAATGCAAAT,1.14,0.636,0.66,0.396,0.579,0.486,0.212,0.858
CCGACTGGGGGAGAAAGGTTACCATACCATCCGG,2.12,2.37,1.74,-0.115,2.39,1.84,0.416,0.562
TAGCATAGGTCATGGGCCAGTATACCACGCGAAC,3.37,5.5,4.93,0.253,5.71,2.67,-0.279,0.267
ACTAGCAGGCCAAGGGTCAGTCAAGATTAGTCCG,3.52,3.02,2.76,0.119,2.52,1.75,-0.147,0.29
GCTTGTAGATCATGGTTAAGAAAGACTAAGCTAA,-0.707,-0.198,-0.267,0.0641,-0.538,-0.389,-0.737,-0.385
CCGCCTGGGGCAAGGTTACCATAACGCACAGCCA,1.52,1.06,1.1,-0.994,0.987,1.3,0.7,-0.0695
TCATGTAGGTAAAGGTGAAAGTCGAACGATATGA,1.61,1.69,1.37,0.705,1.91,1.28,0.0244,0.443
ATCTCTACGTAAGACTCAGTTCAGTGAAGAACGC,0.71,0.107,0.393,0.74,0.286,0.601,0.378,1.45
ACTAGCAGGCCAAGTTTGGGTCAATCAAACAAAG,2.11,2.43,1.43,-0.255,0.858,2.25,0.6,0.00979
ATCTCTAGGTAAAGATAGTTCAGTGAGTGCAAAT,1.5,0.634,0.838,0.341,0.157,1.1,0.522,4.13
CGAACTAGGTCAAGGACAGGGAATCTCCGCACGC,3.19,4.09,5.13,1.35,2.84,3.13,2.25,0.294
ACAGACAGGTGATCAAGGTAACTCAGGCTATCAT,0.159,0.183,0.508,-0.511,0.28,1.72,0.997,-0.138
ATCGAAAGGTAGAGGTGAGTATAGAGAAAGGGAA,1.19,0.75,1.07,-0.488,0.652,0.94,0.25,0.0183
CAAACTAGGTCACCGGAAGGTCAATGTCCGCATG,5.62,8.18,7.34,2.27,5.58,4.36,2.94,3.01
CTCGAAAGGTCGGTTGAAGTGAGTATACGGATAA,1.72,2.38,2.65,0.742,1.98,1.42,0.13,0.557
GCTTGTAGATCAAGGGTAAGAAAGACTAAGCTAA,-0.585,-0.317,-0.393,-0.509,-0.00933,-0.138,-0.974,-0.486
ACTAGTTGGTCCGCTGAGGTCACACACAATTCGG,3.85,3.69,2.81,1.37,3.71,4.4,5.42,4.08
CTCGCAAGGTCGTGCTCAGGTGAGTATACCAAAC,1.7,3.26,2.14,2.15,2.52,3.63,1.6,1.22

Sequence,PBM binding z-score [1],PBM binding z-score [2],PBM binding z-score [3],PBM binding z-score [4],PBM binding z-score [5],PBM binding z-score [6],PBM binding z-score [7],PBM binding z-score [8]
TCTCGTAGATCAAGCAGGTTAAGAAAGCCTGAGT,-0.357,-0.372,-0.369,0.598,-0.0292,0.103,-0.615,-0.12
GTACCACGGTGAATAGGTCGTTGATGAGTAGGCG,0.859,0.755,0.261,-0.3,0.707,0.209,-0.565,0.098
ATCGAAGGGTCGACGAGGTGAGTATACACCGTTT,1.42,2.38,2.29,0.234,2.33,2.86,0.22,0.636
CTCCAAAGGTCGTGCTCAGGTGAGTATACCAAAC,2.74,5.41,4,2.23,5.01,4.15,1.09,0.905
TCTAGCAGGCCAGAGGGTCACTCAAGAGGTACGG,2.8,2.56,2.39,-0.167,2.61,1.54,-0.299,0.59
TGACCAAGGTGAGCTGAGGTCGTTGATCCAACTC,1.63,1.46,1.17,-0.41,1.52,4.69,1.8,1.7
ACTATTAGTTGAGACGAAGGCAACCGATAGGTTG,-0.559,-0.255,0.233,0.0754,-0.207,-0.702,-0.7,-0.261
TAGCCTAGATCATTGGGCCAGTATAGTACGCATC,-0.608,-0.554,-0.194,-0.443,-0.398,-0.832,-0.488,-0.283
TCATATAGTTAAAAGGTGAAAGTCGGTGTGGTAA,1.92,1.69,0.989,1.66,2.31,1.6,0.712,0.721
CAGACTAGGTCAAGAGGTCAAAGTCCGCTTCCCG,5.34,8,7.45,2.6,7.71,4.23,2.26,3.84
GCAGACAGGTGAGACGCAGGTAACTCAGGGTGGC,-0.0826,0.237,0.034,-0.867,0.28,0.763,-0.588,-0.464
ATATGTAGGTTAAGGGTAATTCAGGTTGGTTCGC,1.56,1.13,1.08,0.754,1.64,2.43,1.45,1.89
GATAGCAGGCCATTTGGGTCACTCAATGACGGGC,1.92,1.22,1.5,0.215,0.841,1.87,0.437,0.542
ACTAGTTGGTCAGCTGAGGTCAAACACAATTCGG,4.23,4.33,3.72,1.72,4.56,4.9,4.87,3.66
CCAGACGGGTGAAAGGTAACTCAGTCTGGTACGC,0.112,0.694,0.136,-0.879,1.81,0.461,-0.444,-0.582
TCTATTAGTAGATTAGGGCAACCGAAACAGCGGA,0.21,0.245,0.496,0.901,0.284,0.399,-0.319,-0.419
TAGCCTAGGTCATGCGGGCCAGTATCGTGTCGGC,2.77,4.03,4.3,0.371,3.1,2.88,1.17,0.528
ATCTCTAGGTAACAAGTTTAGTGAAAGAGAGGAC,0.455,0.384,0.772,0.0199,0.165,0.929,0.836,0.684
CCTTACGGGGCACTGACAGGTTATAGCATTTGGA,0.4,0.997,0.998,0.12,0.44,0.141,-0.73,-0.309

Sequence,PBM binding z-score [1],PBM binding z-score [2],PBM binding z-score [3],PBM binding z-score [4],PBM binding z-score [5],PBM binding z-score [6],PBM binding z-score [7],PBM binding z-score [8]
CCGACAGGGGCATAAGGTTACCATAAGCCAGCCC,2.13,2.36,1.62,0.428,2.01,2.43,1.43,0.293
TCATATAGGTAAGTGCTAGGTGAAAGTCCGATCT,0.823,0.114,0.186,1.23,0.629,0.873,0.473,0.173
TCATATAGATAAAAGGTGAAAGTCGGTGTGGTAA,1.53,1.23,0.872,2.07,2.41,1.24,0.0496,0.309
CCGACTGGGGCAGAAAGGATACCATACCATCCGG,0.0502,-0.104,0.264,-1.19,-0.344,-0.682,-0.741,-0.566
CAGCCTAGCTCAGGGCCAGTATAGGAGGAACGTT,-0.467,-0.693,-0.422,-0.824,-0.971,-0.848,-0.716,-0.754
CCGACTGGGGGAAAGGTTACCATACTCAGTACGA,2.1,2.79,1.78,0.141,3.06,2.14,0.672,0.298
TGTCAAAGTTCAAAGGAAACGTAAGTATCCACAC,3.37,5.07,5.18,3.95,4.12,1.62,-0.452,3.4
ACTATTAGCTGAGACGAGGGCAACCGATAGGTTG,1.27,0.452,0.667,0.345,0.587,0.992,0.251,0.999
TTACCAAGGTGAAGGTCCTTGATCCCTCTGTAGA,1.32,0.466,0.274,-0.201,0.918,1.95,0.841,-0.203
TCTAGTAGATCAATAGAGGTTAAGAAAGTGCGCT,1.38,0.728,0.2,0.439,1.56,2.09,-0.79,0.312
GCTAGTTGGTCAGTAAAAGGTCCCACACCGGTCG,1.08,0.163,0.286,-0.751,-0.112,-0.281,-0.0359,-0.387
CCTACTGGGCCAAAGGTCATTTATTCCAATGCTC,4.42,5.3,4.03,1.55,6.1,3.27,0.735,3.04
GCAACGAGGGCAAGTTGATAGCAGAGTTTGATGG,1.66,1.61,1.77,2.2,0.98,1.36,0.152,1.66
ACTAGCAGGCCAAGTTTGGGTCGCTCAAACAAAG,0.422,0.182,-0.0192,-0.368,-0.399,0.704,-0.599,-0.503
ACTATTAGTTGAGTCGAGGGCAACCGATAGGTTG,1.2,0.788,0.802,0.52,0.607,2.3,0.603,1.05
AGAACGAGGGCAGGCTGAGTTGATAGCAGAGTAG,0.683,0.569,1.17,0.639,0.342,0.523,-0.552,0.453
CTACCAAGGTGAACAAGGTCTTTGATTACTATTC,1.24,0.878,0.946,0.886,0.789,2.52,1.42,0.414
ATCTCTAAGTAACAAGTTCAGTGAAAGAGAGGAC,1.84,0.884,1.24,1.06,0.744,0.981,0.691,2.61
